Test results: ChEMBL document CHEMBL2218924, “A broad activity screen in support of a chemogenomic map for kinase signalling research and drug discovery” (Biochem J, 2013); call rule not given here

What was measured:
[1] = target: T1, Ephrin type-A receptor 3 (Homo sapiens) (UniProt P29320); details: at 10 µM
T1 sequence (whole entry): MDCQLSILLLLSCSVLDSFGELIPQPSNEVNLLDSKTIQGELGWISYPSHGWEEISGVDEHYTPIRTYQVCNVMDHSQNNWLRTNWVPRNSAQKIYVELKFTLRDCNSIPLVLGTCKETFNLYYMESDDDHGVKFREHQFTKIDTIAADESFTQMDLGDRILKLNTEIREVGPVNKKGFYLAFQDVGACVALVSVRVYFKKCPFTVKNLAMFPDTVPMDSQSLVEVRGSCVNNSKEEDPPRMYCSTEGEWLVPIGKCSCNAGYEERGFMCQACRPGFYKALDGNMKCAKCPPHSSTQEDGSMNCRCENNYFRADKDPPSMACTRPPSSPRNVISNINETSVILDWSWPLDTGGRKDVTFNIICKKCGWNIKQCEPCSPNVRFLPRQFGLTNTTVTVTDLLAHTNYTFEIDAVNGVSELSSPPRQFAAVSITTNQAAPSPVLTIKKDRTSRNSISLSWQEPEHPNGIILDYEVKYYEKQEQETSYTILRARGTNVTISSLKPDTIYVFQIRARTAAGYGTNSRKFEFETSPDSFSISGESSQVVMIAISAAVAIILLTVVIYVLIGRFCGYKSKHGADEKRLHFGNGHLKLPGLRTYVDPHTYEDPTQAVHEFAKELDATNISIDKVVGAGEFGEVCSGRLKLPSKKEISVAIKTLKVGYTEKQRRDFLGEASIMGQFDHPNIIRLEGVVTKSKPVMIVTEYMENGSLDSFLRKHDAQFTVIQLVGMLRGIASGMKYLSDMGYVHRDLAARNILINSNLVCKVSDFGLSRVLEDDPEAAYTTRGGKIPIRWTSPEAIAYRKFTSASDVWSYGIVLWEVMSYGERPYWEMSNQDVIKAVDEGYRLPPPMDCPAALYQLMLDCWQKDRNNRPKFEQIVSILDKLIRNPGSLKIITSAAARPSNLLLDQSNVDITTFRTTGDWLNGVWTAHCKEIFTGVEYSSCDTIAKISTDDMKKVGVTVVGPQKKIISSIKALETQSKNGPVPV

[2] = target: Ephrin type-A receptor 7 (Homo sapiens) (UniProt Q15375); details: at 1 µM
Ephrin type-A receptor 7 (Homo sapiens), sequence (Q15375 28-998 limits assumed): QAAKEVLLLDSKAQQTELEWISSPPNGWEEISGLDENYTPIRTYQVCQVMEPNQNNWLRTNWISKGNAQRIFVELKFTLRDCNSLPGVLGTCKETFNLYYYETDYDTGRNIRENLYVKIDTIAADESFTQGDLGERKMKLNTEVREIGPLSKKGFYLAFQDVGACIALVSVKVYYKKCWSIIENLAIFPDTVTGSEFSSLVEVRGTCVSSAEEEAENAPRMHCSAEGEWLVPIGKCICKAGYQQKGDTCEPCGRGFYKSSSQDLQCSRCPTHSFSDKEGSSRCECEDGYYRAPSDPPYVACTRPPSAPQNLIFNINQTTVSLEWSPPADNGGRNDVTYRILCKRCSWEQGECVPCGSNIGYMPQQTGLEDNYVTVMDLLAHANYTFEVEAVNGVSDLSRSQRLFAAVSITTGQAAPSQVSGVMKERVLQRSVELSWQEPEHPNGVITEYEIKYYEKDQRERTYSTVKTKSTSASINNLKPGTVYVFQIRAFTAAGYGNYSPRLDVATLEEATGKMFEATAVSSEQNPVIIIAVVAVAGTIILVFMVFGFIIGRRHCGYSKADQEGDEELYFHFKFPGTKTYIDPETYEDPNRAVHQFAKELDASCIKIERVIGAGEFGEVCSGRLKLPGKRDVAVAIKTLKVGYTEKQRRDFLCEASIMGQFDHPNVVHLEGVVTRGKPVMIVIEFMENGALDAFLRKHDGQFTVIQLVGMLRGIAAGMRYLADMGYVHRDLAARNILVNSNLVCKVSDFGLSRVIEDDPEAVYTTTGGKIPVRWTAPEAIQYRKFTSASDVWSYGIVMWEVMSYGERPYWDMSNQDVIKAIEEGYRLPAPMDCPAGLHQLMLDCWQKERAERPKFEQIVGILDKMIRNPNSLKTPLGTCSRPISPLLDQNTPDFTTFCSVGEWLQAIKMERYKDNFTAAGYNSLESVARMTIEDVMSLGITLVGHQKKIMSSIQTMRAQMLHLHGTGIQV

[3] = target: Ephrin type-A receptor 7 (Homo sapiens) (UniProt Q15375); details: at 10 µM
[4] = target: T2, Ephrin type-B receptor 1 (Homo sapiens) (UniProt P54762); details: at 1 µM
T2 sequence (whole entry): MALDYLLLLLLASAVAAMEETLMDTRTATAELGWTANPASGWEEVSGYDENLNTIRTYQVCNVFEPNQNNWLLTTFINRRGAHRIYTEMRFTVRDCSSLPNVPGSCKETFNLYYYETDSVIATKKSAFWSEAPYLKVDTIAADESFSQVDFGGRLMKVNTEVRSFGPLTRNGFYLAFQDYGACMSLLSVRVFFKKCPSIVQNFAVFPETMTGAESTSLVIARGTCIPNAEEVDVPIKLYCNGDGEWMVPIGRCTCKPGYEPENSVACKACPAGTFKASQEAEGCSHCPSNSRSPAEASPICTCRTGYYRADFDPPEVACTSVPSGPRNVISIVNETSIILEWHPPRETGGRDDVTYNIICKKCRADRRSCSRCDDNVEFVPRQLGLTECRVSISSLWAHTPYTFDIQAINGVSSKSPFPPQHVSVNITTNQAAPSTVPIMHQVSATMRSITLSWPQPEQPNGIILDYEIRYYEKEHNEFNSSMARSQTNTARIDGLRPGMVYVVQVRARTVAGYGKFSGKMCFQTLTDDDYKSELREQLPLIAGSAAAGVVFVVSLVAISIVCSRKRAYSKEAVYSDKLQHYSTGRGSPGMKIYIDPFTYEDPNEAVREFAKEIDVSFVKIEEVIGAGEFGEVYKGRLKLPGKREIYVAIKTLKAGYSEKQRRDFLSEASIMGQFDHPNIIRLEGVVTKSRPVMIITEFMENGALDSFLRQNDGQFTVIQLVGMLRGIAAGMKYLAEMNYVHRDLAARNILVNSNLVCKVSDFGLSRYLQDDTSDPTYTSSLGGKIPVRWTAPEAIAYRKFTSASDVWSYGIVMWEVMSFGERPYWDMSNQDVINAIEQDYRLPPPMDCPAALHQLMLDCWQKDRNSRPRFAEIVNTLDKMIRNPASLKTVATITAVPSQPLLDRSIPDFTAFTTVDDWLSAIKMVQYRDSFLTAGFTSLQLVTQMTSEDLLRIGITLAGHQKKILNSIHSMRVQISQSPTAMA

[5] = target: T2, Ephrin type-B receptor 1 (Homo sapiens); details: at 10 µM
[6] = target: T3, Ephrin type-B receptor 2 (Homo sapiens) (UniProt P29323); details: at 1 µM
T3 sequence (whole entry): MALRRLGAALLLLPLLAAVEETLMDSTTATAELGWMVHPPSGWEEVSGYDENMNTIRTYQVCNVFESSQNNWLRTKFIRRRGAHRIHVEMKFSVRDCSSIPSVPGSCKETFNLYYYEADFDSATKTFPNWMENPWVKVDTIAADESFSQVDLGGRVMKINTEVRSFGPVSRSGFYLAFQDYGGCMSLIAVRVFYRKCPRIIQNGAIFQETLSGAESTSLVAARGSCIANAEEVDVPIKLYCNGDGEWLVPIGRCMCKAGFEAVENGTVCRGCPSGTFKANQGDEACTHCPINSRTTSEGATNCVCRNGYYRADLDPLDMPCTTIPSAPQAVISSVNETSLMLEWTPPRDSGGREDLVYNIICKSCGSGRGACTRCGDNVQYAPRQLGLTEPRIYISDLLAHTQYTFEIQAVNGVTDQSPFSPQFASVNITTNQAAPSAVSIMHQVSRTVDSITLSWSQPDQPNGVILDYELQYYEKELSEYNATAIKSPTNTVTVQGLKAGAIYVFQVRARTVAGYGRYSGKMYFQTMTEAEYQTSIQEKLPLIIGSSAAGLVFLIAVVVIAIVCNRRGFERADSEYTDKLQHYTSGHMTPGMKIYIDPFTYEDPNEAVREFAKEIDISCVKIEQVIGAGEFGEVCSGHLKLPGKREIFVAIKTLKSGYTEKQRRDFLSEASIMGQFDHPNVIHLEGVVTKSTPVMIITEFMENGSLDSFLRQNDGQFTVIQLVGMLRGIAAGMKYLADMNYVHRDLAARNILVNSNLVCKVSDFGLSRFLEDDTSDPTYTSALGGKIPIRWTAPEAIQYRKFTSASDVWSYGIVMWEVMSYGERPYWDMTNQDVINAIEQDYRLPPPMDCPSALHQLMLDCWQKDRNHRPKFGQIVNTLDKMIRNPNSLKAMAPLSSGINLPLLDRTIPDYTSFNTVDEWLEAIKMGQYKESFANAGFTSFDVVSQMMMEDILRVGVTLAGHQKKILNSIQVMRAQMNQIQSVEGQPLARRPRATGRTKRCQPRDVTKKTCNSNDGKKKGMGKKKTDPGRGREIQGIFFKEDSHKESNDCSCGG

[7] = target: T3, Ephrin type-B receptor 2 (Homo sapiens); details: at 10 µM
[8] = target: T4, Ephrin type-B receptor 3 (Homo sapiens) (UniProt P54753); details: at 1 µM
T4 sequence (whole entry): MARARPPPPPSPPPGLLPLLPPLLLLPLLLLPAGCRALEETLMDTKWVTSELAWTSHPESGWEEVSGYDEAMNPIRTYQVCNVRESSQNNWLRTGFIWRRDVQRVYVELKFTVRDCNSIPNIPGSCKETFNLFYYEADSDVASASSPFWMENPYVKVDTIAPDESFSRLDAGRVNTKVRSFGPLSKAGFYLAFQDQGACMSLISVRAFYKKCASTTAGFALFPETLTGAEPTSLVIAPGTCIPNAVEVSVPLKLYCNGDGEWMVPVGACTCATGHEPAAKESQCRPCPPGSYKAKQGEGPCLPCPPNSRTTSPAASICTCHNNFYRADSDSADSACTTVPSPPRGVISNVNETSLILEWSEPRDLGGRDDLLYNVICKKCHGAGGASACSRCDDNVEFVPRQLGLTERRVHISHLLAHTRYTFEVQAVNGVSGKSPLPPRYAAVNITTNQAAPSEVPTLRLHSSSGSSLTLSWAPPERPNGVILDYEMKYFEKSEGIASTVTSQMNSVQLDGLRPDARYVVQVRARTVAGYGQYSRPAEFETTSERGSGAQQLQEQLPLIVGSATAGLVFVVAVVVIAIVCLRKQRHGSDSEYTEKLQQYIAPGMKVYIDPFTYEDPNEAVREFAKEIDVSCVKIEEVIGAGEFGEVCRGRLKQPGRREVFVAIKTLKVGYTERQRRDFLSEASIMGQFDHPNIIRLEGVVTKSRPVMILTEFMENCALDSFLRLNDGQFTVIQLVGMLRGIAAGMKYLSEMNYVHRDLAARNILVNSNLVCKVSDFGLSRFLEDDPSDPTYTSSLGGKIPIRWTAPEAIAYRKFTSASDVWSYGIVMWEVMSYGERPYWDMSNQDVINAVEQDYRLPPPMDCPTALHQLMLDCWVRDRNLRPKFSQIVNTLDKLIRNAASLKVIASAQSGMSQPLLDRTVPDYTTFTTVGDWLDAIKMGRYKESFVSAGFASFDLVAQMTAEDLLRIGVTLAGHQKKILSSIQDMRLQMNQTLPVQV

[9] = target: T4, Ephrin type-B receptor 3 (Homo sapiens); details: at 10 µM
[10] = target: Focal adhesion kinase 1 (Homo sapiens) (UniProt Q05397); details: at 1 µM
Focal adhesion kinase 1 (Homo sapiens), sequence (Q05397 2-1052 limits assumed): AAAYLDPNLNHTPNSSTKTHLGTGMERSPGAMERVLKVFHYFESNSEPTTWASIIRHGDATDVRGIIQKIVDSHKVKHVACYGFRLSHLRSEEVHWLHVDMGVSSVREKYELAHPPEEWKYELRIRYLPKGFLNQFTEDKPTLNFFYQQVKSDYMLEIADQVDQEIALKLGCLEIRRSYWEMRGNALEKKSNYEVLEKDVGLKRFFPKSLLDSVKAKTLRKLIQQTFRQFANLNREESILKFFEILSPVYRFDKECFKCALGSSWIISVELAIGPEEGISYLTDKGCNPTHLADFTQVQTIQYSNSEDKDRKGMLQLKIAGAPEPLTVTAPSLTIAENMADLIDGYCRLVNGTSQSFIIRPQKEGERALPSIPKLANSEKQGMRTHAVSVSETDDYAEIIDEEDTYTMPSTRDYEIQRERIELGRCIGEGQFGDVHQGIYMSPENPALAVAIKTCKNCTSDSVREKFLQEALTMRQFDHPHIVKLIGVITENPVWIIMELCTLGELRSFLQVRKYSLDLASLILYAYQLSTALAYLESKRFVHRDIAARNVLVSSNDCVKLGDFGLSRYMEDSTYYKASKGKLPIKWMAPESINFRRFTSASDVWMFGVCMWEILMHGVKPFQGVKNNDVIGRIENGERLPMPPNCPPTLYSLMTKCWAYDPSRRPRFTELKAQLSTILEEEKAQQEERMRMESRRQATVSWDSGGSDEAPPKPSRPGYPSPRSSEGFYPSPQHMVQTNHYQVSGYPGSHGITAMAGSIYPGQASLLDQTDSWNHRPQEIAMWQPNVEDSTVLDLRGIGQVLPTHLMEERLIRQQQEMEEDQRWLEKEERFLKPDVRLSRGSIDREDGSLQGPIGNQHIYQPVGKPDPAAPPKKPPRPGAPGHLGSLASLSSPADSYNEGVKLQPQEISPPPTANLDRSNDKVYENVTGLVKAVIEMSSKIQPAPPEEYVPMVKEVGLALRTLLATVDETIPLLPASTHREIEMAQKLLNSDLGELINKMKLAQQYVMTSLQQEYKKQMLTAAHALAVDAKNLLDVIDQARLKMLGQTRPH

[11] = target: Ephrin type-A receptor 5 (Homo sapiens) (UniProt P54756); details: at 1 µM
Ephrin type-A receptor 5 (Homo sapiens), sequence (P54756 whole entry): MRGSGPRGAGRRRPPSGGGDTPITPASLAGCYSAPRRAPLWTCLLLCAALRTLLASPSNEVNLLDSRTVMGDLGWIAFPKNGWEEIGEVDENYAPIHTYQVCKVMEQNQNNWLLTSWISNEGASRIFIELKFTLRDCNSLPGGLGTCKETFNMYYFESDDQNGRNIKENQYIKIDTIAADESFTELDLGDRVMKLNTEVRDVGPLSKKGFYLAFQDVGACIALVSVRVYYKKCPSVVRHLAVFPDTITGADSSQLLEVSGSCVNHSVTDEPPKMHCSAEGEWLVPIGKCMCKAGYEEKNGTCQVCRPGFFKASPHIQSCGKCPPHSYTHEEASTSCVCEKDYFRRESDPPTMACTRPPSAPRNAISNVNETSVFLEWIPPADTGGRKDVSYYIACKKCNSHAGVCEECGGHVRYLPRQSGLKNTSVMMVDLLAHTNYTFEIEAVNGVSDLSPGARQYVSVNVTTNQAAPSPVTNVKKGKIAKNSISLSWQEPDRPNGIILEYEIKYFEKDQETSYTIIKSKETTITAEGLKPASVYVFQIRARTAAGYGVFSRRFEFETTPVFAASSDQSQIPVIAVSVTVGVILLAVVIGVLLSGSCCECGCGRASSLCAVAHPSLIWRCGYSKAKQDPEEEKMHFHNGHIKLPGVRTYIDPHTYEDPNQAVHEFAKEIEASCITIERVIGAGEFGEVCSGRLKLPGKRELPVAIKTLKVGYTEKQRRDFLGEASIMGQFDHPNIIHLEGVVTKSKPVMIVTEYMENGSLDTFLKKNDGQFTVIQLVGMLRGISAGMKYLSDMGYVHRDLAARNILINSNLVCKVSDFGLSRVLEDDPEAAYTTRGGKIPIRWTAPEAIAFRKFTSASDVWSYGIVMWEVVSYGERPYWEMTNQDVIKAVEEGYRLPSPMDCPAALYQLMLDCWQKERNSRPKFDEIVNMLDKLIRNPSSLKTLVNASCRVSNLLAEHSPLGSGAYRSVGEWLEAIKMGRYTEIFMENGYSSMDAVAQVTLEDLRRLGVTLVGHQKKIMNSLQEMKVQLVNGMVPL

[12] = target: Ephrin type-A receptor 5 (Homo sapiens) (UniProt P54756); details: at 10 µM
[13] = target: T5, Ephrin type-A receptor 8 (Homo sapiens) (UniProt P29322); details: at 1 µM
T5 sequence (whole entry): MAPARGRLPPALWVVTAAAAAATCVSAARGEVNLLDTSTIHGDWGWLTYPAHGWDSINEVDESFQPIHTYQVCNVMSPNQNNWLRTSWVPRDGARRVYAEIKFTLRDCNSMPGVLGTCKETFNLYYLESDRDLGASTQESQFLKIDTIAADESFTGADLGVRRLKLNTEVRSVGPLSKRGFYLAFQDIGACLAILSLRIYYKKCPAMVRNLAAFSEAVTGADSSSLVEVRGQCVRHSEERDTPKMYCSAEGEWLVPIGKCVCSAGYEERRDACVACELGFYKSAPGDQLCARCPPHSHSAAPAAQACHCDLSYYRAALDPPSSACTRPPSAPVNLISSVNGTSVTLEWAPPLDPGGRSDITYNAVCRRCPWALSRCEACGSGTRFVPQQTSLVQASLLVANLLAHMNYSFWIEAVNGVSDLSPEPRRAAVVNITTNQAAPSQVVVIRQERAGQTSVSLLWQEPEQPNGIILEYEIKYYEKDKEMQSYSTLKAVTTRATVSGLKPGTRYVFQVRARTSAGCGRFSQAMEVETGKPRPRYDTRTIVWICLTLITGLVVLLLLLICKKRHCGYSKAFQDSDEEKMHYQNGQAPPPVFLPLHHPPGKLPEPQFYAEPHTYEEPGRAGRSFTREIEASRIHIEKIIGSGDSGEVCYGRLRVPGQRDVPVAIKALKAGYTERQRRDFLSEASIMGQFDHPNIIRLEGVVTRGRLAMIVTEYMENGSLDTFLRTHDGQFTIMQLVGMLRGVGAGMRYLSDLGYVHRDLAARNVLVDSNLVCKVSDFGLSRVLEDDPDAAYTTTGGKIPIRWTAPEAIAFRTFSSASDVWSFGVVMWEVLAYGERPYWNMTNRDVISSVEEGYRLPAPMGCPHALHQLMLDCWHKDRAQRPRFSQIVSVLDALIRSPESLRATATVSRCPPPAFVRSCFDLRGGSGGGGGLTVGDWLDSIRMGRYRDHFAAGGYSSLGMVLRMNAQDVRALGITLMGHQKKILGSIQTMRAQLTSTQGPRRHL

[14] = target: T5, Ephrin type-A receptor 8 (Homo sapiens); details: at 10 µM
[15] = target: T6, Ephrin type-B receptor 4 (Homo sapiens) (UniProt P54760); details: at 1 µM
T6 sequence (whole entry): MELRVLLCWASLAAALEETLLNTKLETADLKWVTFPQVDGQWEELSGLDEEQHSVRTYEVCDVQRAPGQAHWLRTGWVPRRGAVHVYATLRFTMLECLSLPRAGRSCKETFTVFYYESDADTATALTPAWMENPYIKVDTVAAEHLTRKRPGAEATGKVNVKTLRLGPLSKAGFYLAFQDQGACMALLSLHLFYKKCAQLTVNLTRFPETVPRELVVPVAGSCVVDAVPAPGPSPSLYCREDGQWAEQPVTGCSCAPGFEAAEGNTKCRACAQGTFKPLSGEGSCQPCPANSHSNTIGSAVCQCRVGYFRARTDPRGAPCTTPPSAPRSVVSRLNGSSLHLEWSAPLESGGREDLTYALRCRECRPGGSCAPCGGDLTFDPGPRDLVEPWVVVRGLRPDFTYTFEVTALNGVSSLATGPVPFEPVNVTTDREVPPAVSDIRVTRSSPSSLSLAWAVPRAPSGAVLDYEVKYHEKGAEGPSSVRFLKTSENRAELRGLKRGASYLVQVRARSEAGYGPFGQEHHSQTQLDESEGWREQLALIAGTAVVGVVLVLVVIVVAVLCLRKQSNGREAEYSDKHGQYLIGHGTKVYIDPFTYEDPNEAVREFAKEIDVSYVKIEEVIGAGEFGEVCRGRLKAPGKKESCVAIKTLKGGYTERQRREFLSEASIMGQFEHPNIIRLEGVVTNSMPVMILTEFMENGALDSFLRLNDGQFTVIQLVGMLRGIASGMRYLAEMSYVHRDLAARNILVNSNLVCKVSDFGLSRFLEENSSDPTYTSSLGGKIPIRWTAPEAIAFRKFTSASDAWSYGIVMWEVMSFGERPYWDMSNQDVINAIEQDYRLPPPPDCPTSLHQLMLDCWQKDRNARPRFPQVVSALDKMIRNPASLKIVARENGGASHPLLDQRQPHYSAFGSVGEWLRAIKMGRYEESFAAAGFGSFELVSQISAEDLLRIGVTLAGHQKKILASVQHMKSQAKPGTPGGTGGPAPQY

[16] = target: T6, Ephrin type-B receptor 4 (Homo sapiens); details: at 10 µM

| SMILES | residual activity [1] [%] | residual activity [2] [%] | residual activity [3] [%] | residual activity [4] [%] | residual activity [5] [%] | residual activity [6] [%] | residual activity [7] [%] | residual activity [8] | residual activity [9] [%] | residual activity [10] [%] | residual activity [11] [%] | residual activity [12] [%] | residual activity [13] [%] | residual activity [14] [%] | residual activity [15] [%] | residual activity [16] [%] |
| --- | --- | --- | --- | --- | --- | --- | --- | --- | --- | --- | --- | --- | --- | --- | --- | --- |
| Cn1c2ccccc2c2c3c(c4c5ccccc5n(CCC#N)c4c21)CNC3=O | 50 | 43 | 39 | 63 | 63 | 116 | 111 | 105% (inactive) | 118 | 33 | – | – | – | – | – | – |
| COc1cc2c(cc1OC)-c1n[nH]c(Nc3cccc(F)c3)c1C2 | 42 | – | 64 | 83 | 43 | – | 64 | – | – | – | 103 | 43 | 69 | 26 | 77 | 35 |
